From PubChem BioAssay
D2 antagonist: D2 dopamine receptor (human) antagonism; P14416; HEK293 TREx D2 cells, calcium flux, dopamine EC80; inhibition, % at 10 µM; 340,000 compounds, 2% hits; AID 485344; in the data active = inhibition above about 30%; inactive = below that, where a call was filed; also: 0% is about no effect
Target sequence (P14416 whole entry, looked up): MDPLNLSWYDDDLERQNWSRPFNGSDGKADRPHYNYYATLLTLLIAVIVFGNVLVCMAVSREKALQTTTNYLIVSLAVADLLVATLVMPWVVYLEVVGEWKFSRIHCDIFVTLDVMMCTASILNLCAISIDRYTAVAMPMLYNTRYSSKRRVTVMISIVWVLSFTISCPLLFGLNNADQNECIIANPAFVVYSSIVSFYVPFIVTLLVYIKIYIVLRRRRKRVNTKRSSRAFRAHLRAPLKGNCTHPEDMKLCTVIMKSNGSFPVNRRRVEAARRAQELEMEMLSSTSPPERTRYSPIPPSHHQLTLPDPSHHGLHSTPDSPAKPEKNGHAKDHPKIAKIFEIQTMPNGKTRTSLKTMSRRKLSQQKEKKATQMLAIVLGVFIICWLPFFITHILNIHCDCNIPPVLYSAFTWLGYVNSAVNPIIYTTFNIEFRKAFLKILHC
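Inhibition of EC80 dopamine-driven calcium flux, recorded kinetically, defines activity here; cells are a tetracycline-induced HEK293 T-REx line expressing force-coupled D2.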
D2 ag-1: agonists of human D2 dopamine receptor (beta-arrestin). activation, % (test concentration not listed). 360,000 compounds, 0.084% hits. DiscoveRx PathHunter D2 beta-arrestin, luminescence, 90 min; 100% = 57 uM dopamine signal; in the data active = activation above about 40%
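Agonist mode: compounds alone added to overnight-plated D2 PathHunter cells for 90 min at 37 C, with 57 uM final dopamine (EC100) defining full response. Beta-arrestin recruitment detected by chemiluminescent reagent, read after 1 h at ambient temperature.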
D2 PAM-1: human D2 receptor positive allosteric modulation. P14416. DiscoveRx D2 beta-arrestin cells, luminescence, 90 min; 100% = 57 uM dopamine signal. potentiation, % (test concentration not listed). 360,000 compounds, 0.23% hits; in the data active = potentiation above about 50%
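PathHunter D2 cells, attached overnight at 37 deg C, received compound in DMSO plus dopamine at EC20 (50 nM final) for 90 min at 37 deg C. Beta-arrestin recruitment was read as luminescence after 1 h with detection reagent at ambient temperature.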
D2 ag-2: activates the human D2 dopamine receptor; P14416; HEK293 T-REx D2 cells, calcium flux agonist mode; activation, % at 2 µM; 340,000 compounds, 0.53% hits; AID 485358;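 active = activation over 3 SD above normal in the single-dose calcium agonist read, cut at about 30% in these data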; also: 0% is about no effect
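Agonism scored from kinetic calcium signal (1 read/sec, 180 s) following compound pin transfer, after a 10 s baseline. Cells: HEK293 Trex line expressing inducible D2 receptor coupled to calcium, dye-loaded after overnight culture at 30 C.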
D2 PAM-2: positively modulates the human D2 dopamine receptor allosterically | P14416 | HEK293 T-REx D2, calcium flux, EC20 dopamine potentiation | potentiation, % at 10 µM | 340,000 compounds, 0.34% hits;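 active = potentiation over 3 SD above the plate norm, cut at about 30% in these data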; also: 0% is about no effect
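Primary screen. Calcium kinetics in induced HEK293 T-REx D2 cells: compound pre-addition 180 s, EC20 dopamine, 180 s more.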
Active calls of the source: *; ? = inconclusive; nt = not tested or not shown; ! = a repeat was not active. Compounds with a hit are over-represented: about 2.4% of the library has one in this group of screens.

SMILES | D2 antagonist | D2 ag-1 | D2 PAM-1 | D2 ag-2 | D2 PAM-2
COc1cc(NC(=O)c2ccc(NC(=O)N3CCSc4ncccc43)cc2)cc(OC)c1 | nt | nt | nt | -1 | 4
Cc1ccc(CNc2nc3ccccc3n3c(C)nnc23)cc1 | nt | nt | nt | 1 | -9
CC(NC(=O)CSc1nnc(-c2cccc(S(=O)(=O)N3CCCCC3)c2)o1)C12CC3CC(CC(C3)C1)C2 (stereo not given) | nt | 1 | 58* | nt | 12
CCOC(=O)c1c(C)oc2c1cc(O)c1ccccc12 | 0 | 9 | 58* | 0 | 3
CN(c1ccc(OCC(=O)N2CCOCC2)cc1)S(=O)(=O)c1ccc(F)cc1 | 5 | -2 | 3 | 0 | 10
O=C(NCCCN1CCCC1=O)c1cc(NS(=O)(=O)c2ccc(F)cc2)cc(NS(=O)(=O)c2ccc(F)cc2)c1 | -1 | -1 | -10 | 0 | -2
CCOc1ccc(C(=O)Nc2ccccc2NC(C)=O)cc1OCC | 103* | 0 | -9 | -2 | -37
COc1ccc(Cl)cc1C(=O)O/N=C(\N)c1ccccn1 | 27 | ? | 63*! | 0 | -2
COc1cccc(OC)c1OCCCCN1CCC(Cc2ccccc2)CC1 | 76* | 0 | -22 | 0 | -27
CCn1c2ccc(OC)cc2c2nc3ccccc3nc21 | -6 | -2 | -12 | -1 | 31*
Cc1cc(F)c(F)c(C(=O)N2CCC(C)CC2)c1Cl | 32* | 1 | 0 | -1 | -10
CC(C)NC(=O)/C(C#N)=C\c1ccc(N(C)C)o1 | 40* | -11 | -11 | 1 | 1
Cc1cc(NC(=O)CCC(=O)N(Cc2ccco2)C2(C(=O)NC3CCCC3)CCCCC2)no1 | 5 | -9 | -10 | 0 | 1
COc1ccc(/C=C2\CCCc3c2nc2ccccc2c3C(=O)O)cc1OC | 31* | nt | nt | 184* | 13
O=C(CCSCc1cnn(-c2ccccc2)c1-n1cccc1)NCc1ccccc1Cl | nt | nt | nt | -2 | -25
O=C(CCCN1CCOCC1)c1ccc2c(c1)OCCO2 | -7 | 1 | -22 | 0 | 2
COc1ccc(C(=O)Nc2ccc(O)c3ccccc23)cc1OC | nt | ? | 82* | nt | nt
c1ccc(Cc2ccc(OCCN3CCOCC3)cc2)cc1 | 11 | 5 | -13 | 0 | -1
O=C(Nc1cc(=O)c2ccccc2o1)N1CCCCC1 | 17 | -1 | -13 | 2 | 9
C=CCc1cc(Cl)ccc1OCCN(C)C | 53* | -1 | -14 | 1 | -15
CCc1ccc(NC(=O)N2CCN(Cc3cc(=O)n4nc(-c5ccccc5OC)sc4n3)CC2)cc1 | nt | nt | nt | 0 | 2
Fc1ccccc1N1CCN(c2c3c(nc4nncn24)CCC3)CC1 | nt | nt | nt | 0 | 2
COc1ccc(NC2=CC(=O)CC(c3ccccc3)C2)c(OC)c1 (stereo not given) | 31* | -1 | -3 | -1 | -5
CN(Cc1ccccc1)C(=O)CCN1C(=O)c2cccc([N+](=O)[O-])c2C1=O | nt | 3 | -4 | nt | nt
Cc1ccc(NC(=O)C2CCCN(c3nnc(-n4c(C)ccc4C)s3)C2)c(C)c1 (stereo not given) | nt | nt | nt | -1 | -1
SMILES | D2 antagonist | D2 ag-1 | D2 PAM-1 | D2 ag-2 | D2 PAM-2
O=S(=O)(NCCc1csc2nc(-c3ccc(F)cc3)nn12)c1ccc(Oc2ccccc2)cc1 | nt | nt | nt | 1 | 7
COc1ccc(OCc2cc(C(=O)N3CCC(OC)CC3)no2)c2ccccc12 | 10 | 7 | 53* | 0 | 4
Cc1cc2nc(-c3ccc(NC(=O)C(C)C)cc3)oc2cc1C | 32* | -2 | 7 | 0 | 1
CCN(CC)CCn1c(NCc2ccc(OC)cc2)nc2ccccc21 | 75* | -3 | -30 | 0 | -38
CC(C(=O)Nc1ccc(N2CCOCC2)cc1)N1C(=O)c2ccccc2C1=O (stereo not given) | -3 | 0 | -7 | 1 | -5
CCCn1c(SCc2nc(-c3ccccc3C)no2)nnc1-c1ccc(Cl)cc1 | nt | nt | nt | 0 | 9
O=C(CSc1nc2ccccc2n1Cc1c(F)cccc1Cl)N1CCN(c2ccc(F)cc2)CC1 | nt | nt | nt | 0 | 0
Cc1cc(-c2nnc(SCC(=O)N3C(C)CCCC3C)o2)no1 (stereo not given) | -4 | -1 | 0 | -1 | 6
Cc1ccc(S(=O)(=O)Nc2nc3c(s2)C(=O)CC(C)(C)C3)cc1 | -12 | -5 | -1 | 0 | -4
Cc1cc(C(=O)Nc2ccc([N+](=O)[O-])cn2)cs1 | 30* | 9 | -3 | 0 | 12
Oc1ccccc1Cn1c(-c2ccccc2O)nc2ccccc21 | 34* | 2 | 9 | 0 | 8
COc1ccc(OC)c(/C=C2/Sc3ccccc3C2=O)c1 | 7 | 0 | 16 | 34* | -3
COc1ccc(C(=O)Oc2c(Sc3ccc(Cl)cc3)c(C)nn2C(C)(C)C)cc1OC | nt | nt | nt | 0 | -10
O=C1C(=O)c2c(C(=O)c3ccccc3)coc2-c2ccccc21 | 14 | ? | 71* | 0 | 1
Cc1nn(Cc2ccc(F)cc2)c2sc(C(=O)Nc3nccs3)cc12 | -6 | ? | ? | -1 | 0
OC(CNCCc1ccc(C(F)(F)F)cc1)COC(c1ccccc1)c1ccccc1 (stereo not given) | 31* | -3 | -10 | 7 | -5
Oc1cccc(Nc2nc(N3CCOCC3)nc(N3CCOCC3)n2)c1 | 36* | 3 | 5 | 1 | -4
O/N=C1/CCc2nonc2/C1=N/O | 39* | 10 | -12 | 0 | 1
Cc1nc(N2CCc3ccccc3C2)[nH]c(=O)c1Cc1ccccc1 | 12 | 0 | 1 | 1 | 5
CCN1CCN(c2ccc([N+](=O)[O-])c(Sc3nc4ccccc4[nH]3)c2)CC1 | 87* | -6 | -21 | -2 | -25
Cc1ccc(C(=O)NCCc2ccc(Cl)cc2)cc1-n1c(C)nc2cccnc21 | nt | nt | nt | -1 | -12
COc1ccc(Cn2c3nc4ccccc4nc3c3c(=O)n(Cc4ccco4)cnc32)cc1 | 40* | nt | nt | 1 | 6
COc1ccc(C(C)=O)c(OC(=O)c2ccc(OC)c(OC)c2)c1 | -2 | -3 | -4 | 1 | 36*
O=CC1=C(N2CCOCC2)/C(=C\c2ccccc2)CC1 | 7 | -3 | -3 | 0 | 33*
